High-throughput results: PubChem, National Center for Advancing Translational Sciences (NCATS)
Most compounds without a hit are left out; they make up all but 7.2% or so of the library.
Sm TGR inh – inhibitors of Schistosoma mansoni thioredoxin glutathione reductase. Potency, µM (titrated, usually from 114 µM), for inactives: at the top dose activity change, negative = inhibition, actives largely listed as inhibitors. purified TGR, DTNB reduction, TNB absorbance 405 nm. 360,000 tested, 3% active. Q962Y6; note: nearly all actives have a fitted effect of over 60% in size
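Kinetic colorimetric format: TGR-catalysed, NADPH-driven DTNB reduction monitored via TNB absorbance. Enzyme dispensed at 20 nM; compound exposure 15 min at room temperature before reaction start.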
FMDV antiviral – blocks foot and mouth disease virus | FMDV antiviral cell-based qHTS | Potency, µM (top dose mostly 57.9 µM), without a hit: top-dose activity change, negative = inhibition, hits mostly inhibitors | 410,000 tested, 1.2% active; calls by dose curve; tested in HEK293T cells; note: read-out not given here; nearly all actives have a fitted effect of over 45% in size
MARV entry inh – inhibitors of Marburg virus binding or cell entry | Marburg virus pseudotyped entry inhibition, cell reporter | Potency, µM (highest dose often 37.8 µM), for the others: at the top dose activity change, negative = inhibition, most hits filed as inhibitors | 300,000 tested, 1.8% active; calls by dose curve; tested in HEK293 cells
Lassa entry inh – blocks Lassa virus binding to or entry into cells; 300,000 tested, 1.2% active; Lassa virus pseudotype entry inhibition, cell reporter; Potency, µM (highest dose often 37.9 µM), without a hit: top-dose activity change, negative = inhibition, actives largely listed as inhibitors; calls by dose curve; tested in HEK293 cells; note: nearly all actives have a fitted effect of over 50% in size
HCV inhibitor – inhibitors of hepatitis C virus infection; Huh7.5.1 HCVcc-Cre infection, luciferase reporter, 44 h; Potency, µM (highest dose often 41.8 µM), inactives show at the highest dose activity change, negative = inhibition, usual class: inhibitors; 340,000 tested, 3.4% active; AID 651820
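Cells seeded at 1,000/well and cultured 4 h, then compounds added followed by HCVcc-Cre virus (~0.5 moi). After 44 h further culture, luciferase substrate was added, plates held 15 min at room temperature, and luminescence read for 15 sec.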
RE007 growth inh – less growth of the S. pombe RE007 Vpr strain; S. pombe RE007 Vpr strain, BacTiter-Glo ATP luminescence, 24 h; Potency, µM (doses to about 92.2 µM), without a hit: at the highest dose activity change, negative = less growth, most hits filed as inhibitors; 360,000 tested, 0.21% active; active = well fitted falling curve with a large enough effect; inconclusive = small, poorly fitted or top-dose-only effect; inactive = no such curve, though single readings can be large or run the other way; note: nearly all actives have a fitted effect of over 50% in size
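Fission yeast RE007 carrying one integrated HIV-1 vpr copy, seeded at OD 0.01 in PMG+AL medium with 23 nL pinned compound. Grown 24 h at 30 degrees; viability read by BacTiter-Glo luminescence after 5 min.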
An asterisk follows results filed as active; ? = inconclusive; · = no result given; [ ] = remark or other dose. Unless noted, calls come from the whole dose curve; as a rule, active = well fitted curve in the direction sought with a large enough effect; inconclusive = small, poorly fitted or top-dose-only effect, or another doubt; inactive = no such curve, though single readings can be large; an effect the other way counts as inactive or inconclusive. % is set by controls: 0 for no effect and ±100 for the full control effect; potency is the fitted concentration of half-maximal effect.

SMILES | Sm TGR inh | FMDV antiviral | MARV entry inh | Lassa entry inh | HCV inhibitor | RE007 growth inh
CN1CCC2(CC1)Nc1nc(SCc3ccc(Cl)cc3)nn1C1=C2CN(C)CC1 | 0% | -24% | ? | 14µM* | 14µM* | 3%
CCOC(=O)/C(=N\Nc1ncnc2ccccc12)c1ccc(C)cc1 | -4% | ? | ? | 1.1µM* | 0% | -3%
COc1ccc(NC(=O)C2CCCN(S(=O)(=O)c3ccc4c(c3)CCCN4C(C)=O)C2)cc1 (configuration not stated) | 5% | -12% | 20%[46.1 µM] | ? | ? | 0%
Cc1ccc2c(Cl)cc(Cl)c(OCC(=O)NC(C)(C)C)c2n1 | -20% | -37% | · | · | 22µM* | -12%
COCCN(CCOC)Cc1c(O)ccc2c1O/C(=C\c1ccc(C)o1)C2=O | 1.8µM* | 36% | 0%[46.1 µM] | 4%[46.1 µM] | -18% | 4%
CN1CCN(c2oc(COc3ccc(-c4ccccc4)cc3)nc2C#N)CC1 | -2% | · | ? | -14% | 5µM* | 5%
O=C(CN1CCCC1c1cccs1)Nc1cc(S(=O)(=O)N2CCCCC2)ccc1Cl (configuration not stated) | · | ? | · | · | 5µM* | 3%
CC(=O)OCc1c(-c2ccccc2)c2cc([N+](=O)[O-])ccc2n1C | 6% | -26% | -28%[46.1 µM] | 19%[46.1 µM] | 13µM* | 10%
COc1ccc(-c2cc(C)cc3c2OC(CNC(=O)c2cc(C(C)C)on2)C3)nn1 (configuration not stated) | · | -3% | · | · | · | ·
COc1ccc(N(C)S(=O)(=O)c2ccc3c(c2)n(C)c(=O)c(=O)n3C)cc1 | 4% | -13% | 2%[46.1 µM] | 5%[46.1 µM] | · | ·
O=C(/C=C\c1ccco1)Nc1cc([N+](=O)[O-])ccc1F | ? | -6% | ? | ? | 3% | -5%
c1coc(C2Nc3ccccc3-c3nc4ccccc4n32)c1 (configuration not stated) | 38% | 10% | ? | ? | 13µM* | 7%
O=C(NCc1ccc2[nH]c3c(c2c1)CCCC3)N1CCOCC1 | 35µM* | · | 5% | · | -16% | ·
Clc1cccc(OCCCN2CCCC2)c1Cl | 6% | 1% | ? | -15% | ? | -2%
O=C1N=C(N2CCN(c3ccccc3)CC2)S/C1=C\c1cn[nH]c1-c1ccccc1 | -10% | -26% | ? | 2% | 0% | 3%
COc1ccc(CCNC(=O)c2cnn(-c3ccc(F)cc3)c2C2CCN(C(=O)OC(C)(C)C)CC2)cc1OC | -4% | -17% | · | ? | · | ·
Cc1ccccc1C(=O)N(Cc1nc(-c2ccc(Cl)cc2)no1)C(C)C | 7% | ? | -27%[46.1 µM] | ? | · | ·
Cc1cccc2c1NC(=O)C21N2CCCC2C(C(=O)c2ccc3ccccc3c2)C12C(=O)Nc1ccccc12 (configuration not stated) | -10% | 18% | · | · | ? | -10%
C[C@H]1CN([C@@H](C)CO)C(=O)c2cc(NC(=O)Cc3ccccc3)ccc2O[C@H]1CN(C)Cc1ccccc1 | · | -14% | · | · | 6% | 2%
CC(NC(=O)Cc1ccccc1)C(=O)O (configuration not stated) | 50µM* | -19% | · | · | 11% | -10%
CCc1ccccc1NC(=O)CSc1nnc(-c2cc(OC)c(OC)c(OC)c2)o1 | -3% | -25% | 9%[46.1 µM] | 6%[46.1 µM] | · | ·
COc1ccc(-c2c3c(=O)n(C)c(=O)n(C)c3cn2-c2ccccc2O)cc1 | -20% | -22% | · | · | ? | -1%
COc1cc([N+](=O)[O-])ccc1NC(=O)Nc1ccc2c(c1)OCCO2 | 1% | -30% | ? | · | 7.1µM* | 11%
CCN(Cc1ccncc1)Cc1ccc2c(c1)CN(C(=O)c1ccccc1)CCO2 | · | -2% | · | · | · | ·
Nc1c(C(=O)Nc2ccccc2F)sc2nc(-c3ccco3)ccc12 | 2.8µM* | ? | ? | 78%[14.3 µM] | · | -13%
SMILES | Sm TGR inh | FMDV antiviral | MARV entry inh | Lassa entry inh | HCV inhibitor | RE007 growth inh
Cc1ccc2nc(N3CCN(C(=O)C4COc5ccccc5O4)CC3)sc2c1 (configuration not stated) | 10% | 16% | · | -19%[46.1 µM] | · | ·
C[C@@H]1CN([C@H](C)CO)C(=O)c2cc(NC(=O)Cc3ccccc3)ccc2O[C@H]1CN(C)Cc1ccc(Oc2ccccc2)cc1 | · | -23% | · | · | 11µM* | 2%
CCCS(=O)(=O)c1nc(S(=O)(=O)c2ccc(C)cc2)c(NCc2ccccn2)s1 | 7.9µM* | 44% | · | · | ? | 3%
Cc1cccc(NC(=O)C2CCN(S(=O)(=O)c3ccc4c(c3)CCCC(=O)N4)CC2)c1 | 12% | -26% | · | 23%[46.1 µM] | · | ·
COCc1c(C(=O)NC2CCCC2)cnn1-c1nccc(-c2cc(C)sc2C)n1 | · | 35% | · | · | · | ·
CCCCc1nc(Cl)c(CO)n1Cc1ccc(-c2ccccc2-c2nn[nH]n2)cc1 | 6% | -22% | · | · | 0.56µM* | 2%[18.4 µM]
COCCCn1c(=N)c(C(=O)NCC2CCCO2)cc2c(=O)n3cc(C)ccc3nc21 (configuration not stated) | 1% | -13% | -7%[46.1 µM] | 5%[46.1 µM] | · | ·
CC(C)N1CCc2c(sc(NC(=O)c3ccc(S(=O)(=O)N(C)C4CCCCC4)cc3)c2C(N)=O)C1 | 3% | 8% | · | ? | · | ·
COc1ccc(OC)c(/C=C/C(=O)N2CCCc3ccccc32)c1 | 6% | 8% | ? | ? | 10µM* | -8%
Cc1cccc(CN(CC(=O)N/N=C/c2cccs2)S(=O)(=O)c2ccc(Cl)cc2)c1 | -11% | ? | ? | ? | 11µM* | -3%
Cn1c(N)nc2nc[nH]c2c1=S | · | -7% | 1% | -12% | -5% | -14%
CC(=O)c1ccc(S(=O)(=O)Nc2ccc(C(=O)NCC(c3cccs3)N3CCOCC3)cc2)cc1 (configuration not stated) | 14µM* | -14% | -14% | 13% | 2% | -12%
CN1CCN(C(=O)Cn2ncc3c4ccccc4n(Cc4ccc(Cl)cc4)c3c2=O)CC1 | 0% | -17% | ? | -2%[46.1 µM] | · | ·
O=C(NCC1Cc2cc(F)cc(-c3cnccn3)c2O1)c1cccc(Cl)c1 (configuration not stated) | · | -12% | · | · | · | ·
CC1CCN(C(=O)COC(=O)/C=C/c2ccc(Br)o2)CC1 | 8.9µM* | 1% | · | · | -1% | -14%
CC1CCN(c2nc3c(c(=O)n(C)c(=O)n3C)n2Cc2ccccc2)CC1 | 9% | · | -23% | 7.3µM* | ? | 16%
O=C1COc2ccc(-c3csc(NCC4CCCO4)n3)cc2N1 (configuration not stated) | 3%[11.4 µM] | 3% | -11%[46.1 µM] | ? | ? | 22%
NC(=O)CC(NC(=O)c1ccccc1)c1ccc(N2CCN(c3ccc(F)cc3)CC2)c([N+](=O)[O-])c1 (configuration not stated) | -1% | -26% | · | · | 11µM* | 4%
